Screening data (PubChem BioAssay)
Hits are enriched below; roughly 0.93% of the tested compounds scored in any of these assays.
AGP1 TOR yeast: modulators of TOR pathway AGP1-GFP in S. cerevisiae; AID 2066; S. cerevisiae AGP1-GFP multiplex flow cytometry, 3 h; GFP as percent of DMSO wells; GFP response vs DMSO, % at 10 µM; 0.02% of 320,000 active;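 active means GFP response relative to DMSO above a set limit, near screen average plus 3 SD, cut at about 150% in these data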;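 further: median GFP channel fluorescence of the gated AGP1 strain per well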
LAP4-GFP MLPCN: modulators of TOR pathway LAP4-GFP in S. cerevisiae; S. cerevisiae LAP4-GFP multiplex, flow cytometry GFP, 3 h; median GFP as percent of DMSO wells; GFP response vs DMSO, % at 10 µM; 0.34% of 320,000 active; AID 2023;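 active means GFP response vs DMSO above a set limit, about the screen mean plus 3 SD, cut at about 150% in these data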
CIT2-GFP yeast: modulators of TOR pathway CIT2-GFP in S. cerevisiae. S. cerevisiae CIT2-GFP strain, flow cytometry, 3 h; 100 means same as DMSO wells. GFP response vs DMSO, % at 10 µM. 0.065% of 320,000 active;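 active means GFP response relative to DMSO above a set limit, near the screen mean plus 3 SD, cut at about 150% in these data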;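 further: ratio of well median GFP fluorescence to mean of DMSO wells on the plate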
MEP2-GFP yeast: modulators of TOR pathway MEP2-GFP in S. cerevisiae; AID 2016; GFP response vs DMSO, % at 10 µM; S. cerevisiae MEP2-GFP strain, flow cytometry GFP, 3 h; 100% = DMSO control level; 0.51% of 330,000 active;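 active means GFP response versus DMSO above a set limit, roughly screen mean plus 3 SD, cut at about 180% in these data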;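 further: median GFP fluorescence of the barcode-gated MEP2-GFP cells per well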
RPL19A-GFP yeast: alters RPL19A-GFP fluorescence in TOR pathway yeast screen. S. cerevisiae RPL19A-GFP strain, flow cytometry, 3 h; stronger effect = lower value. percent response vs DMSO, % at 10 µM. 0.3% of 330,000 active. AID 2025;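 active means percent response vs DMSO below 50%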;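 further: median channel GFP fluorescence of the barcoded RPL19A-GFP strain; lower means less RPL19A-GFP as with rapamycin TOR inhibition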
LAP4-GFP pick2: reconfirmed LAP4-GFP TOR pathway modulator in yeast | shares compounds with LAP4-GFP MLPCN | S. cerevisiae LAP4-GFP strain, flow cytometry GFP, 3 h | GFP response vs DMSO, % at 10 µM | 20% of 590 active;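 active means GFP signal as percent of the solvent control above about 150%, meaning raised reporter expression, limit read from the data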
MEP2-GFP pick2: second confirmation of modulators of TOR reporter MEP2-GFP in yeast | shares compounds with LAP4-GFP MLPCN | S. cerevisiae MEP2-GFP strain, flow cytometry GFP, 3 h | 10% of 590 active | GFP response vs DMSO, % at 10 µM;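 active means GFP signal above 150% of the solvent control wells, that is a rise of more than half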;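 further: median channel GFP fluorescence of all gated yeast cells per well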
RPL19A-GFP pick2: yeast RPL19A-GFP TOR reporter modulation, second cherry pick; 3% of 590 active; GFP response vs DMSO, % at 10 µM; S. cerevisiae RPL19A-GFP strain, flow cytometry GFP, 3 h; stronger effect = lower value; 100% means same as DMSO wells; shares compounds with LAP4-GFP MLPCN; AID 2623;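 active means under 65% GFP response relative to DMSO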;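 further: median GFP channel fluorescence per well over the all cells gate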
CIT2 GFP CP2: reconfirmed modulator of CIT2-GFP TOR reporter in yeast; shares compounds with LAP4-GFP MLPCN; S. cerevisiae CIT2-GFP strain, flow cytometry GFP, 3 h; DMSO control wells read 100%; GFP response vs DMSO, % at 10 µM; 8% of 590 active; AID 2624;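 active means GFP response vs DMSO above about 150%, limit read from the data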;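 further: median green fluorescence per well over all gated yeast cells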
AGP1-GFP pick2: yeast AGP1-GFP TOR reporter modulation, second cherry pick; percent response vs DMSO, % at 10 µM; AID 2643; 590 tested, under 10 active; shares compounds with LAP4-GFP MLPCN; S. cerevisiae AGP1-GFP strain, flow cytometry GFP, 3 h;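 active means over 150 percent of DMSO response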;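 further: median GFP channel fluorescence over all cells without mother daughter split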
Yeast autofluor: counter-screen for compound autofluorescence in yeast s288c cells; S. cerevisiae s288c, 520 nm autofluorescence, flow cytometry, 3 h; stronger effect = higher value; zero means same as solvent-only cells; 610 tested, under 10 active; shares compounds with LAP4-GFP MLPCN; fluorescence change (kMESF span) at 33 µM;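 active means fluorescence span over the dose series, or activity score, above about 33, limit read from the data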
Yeast autofl DR: yeast s288c autofluorescence artifact in dose response; shares compounds with LAP4-GFP MLPCN; S. cerevisiae s288c parental, compound autofluorescence, flow cytometry, 3 h; fluorescence change (span) at 33 µM; 110 tested, under 10 active;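 active means fluorescence change span, or the activity score built from it, above 25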
TORC1 bypass: compounds blocking wildtype yeast growth but not TORC1 bypass cells. shares compounds with LAP4-GFP MLPCN. S. cerevisiae BY4741 spot growth rating, 48-72 h; stronger effect = lower value. growth rating (0-3) at 30 µM. 120 tested, under 10 active;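 active means growth rating at most 1 for wild type yeast while the TORC1 bypass strain still grows fully, rated 3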
Numbers stand for hits; n = inactive; x = not tested or not shown; [ ] = dose if it differs, or a comment.

SMILES	AGP1 TOR yeast	LAP4-GFP MLPCN	CIT2-GFP yeast	MEP2-GFP yeast	RPL19A-GFP yeast	Yeast autofluor	others
O=C(Cc1ccccc1)Nc1ccc2oc(=O)ccc2c1	n	n	n	n	n	x
CC1CCCC(NC(=O)COC(=O)c2ccc3ncsc3c2)C1C (stereo not given)	n	n	n	n	n	x
CCN(CC)Cc1c(C(=O)N/N=C/c2cccc3ccccc23)nnn1-c1nonc1N	n	n	n	n	n	x
CCOc1c(Br)cc(/C=C(\C#N)C(=O)NC2CC2)cc1OC	n	154[may fluoresce green]	n	n	n	x	LAP4-GFP pick2=n;MEP2-GFP pick2=n;RPL19A-GFP pick2=n;CIT2 GFP CP2=n;AGP1-GFP pick2=n
CC(Oc1cccc(Cl)c1)C(=O)Nc1nc(-c2ccccn2)cs1 (stereo not given)	n	171	n	n	n	n
O=C(O)c1cc(-c2ccc(O)cc2)on1	n	n	n	n	n	x
Cc1ccc(NN2C(=O)C=C(c3ccc(Cl)cc3)C2=O)cc1	n	203	n	n	n	n
Cc1nc(Nc2nc3c(c(=O)[nH]2)CCC3)nc2ccccc12	n	n	n	n	n	x	LAP4-GFP pick2=n;MEP2-GFP pick2=n;RPL19A-GFP pick2=n;CIT2 GFP CP2=n;AGP1-GFP pick2=n
CSc1cccc(NC(=S)N(Cc2ccccc2)Cc2cccnc2)c1	n	n	n	n	n	x
O=C1C=C(c2ccccc2)C(=O)N1Nc1ccccc1	n	n	n	n	48	n
Cc1ccc(C(=O)NC(c2ccccc2)C(Cl)Cl)cc1 (stereo not given)	n	n	n	n	n	x
Cc1nc(N2CCN(C)CC2)[nH]c(=O)c1Cc1cccc2ccccc12	n	n	n	n	n	x
Cc1cc(Nc2cccc(F)c2)nc(NCc2ccccc2)n1	n	n	n	n	n	x
Nc1nc(NCc2ccccc2)nc(Nc2cccc(F)c2)c1[N+](=O)[O-]	n	n	n	n	n	x	Yeast autofl DR=n;TORC1 bypass=n
Cc1ccc2sc(=O)[nH]c2c1	n	n	n	n	n	x
CC(C)c1cc(-c2cc(C(=O)Nc3ccccc3)on2)nc(NC2CCCC2)n1	n	n	n	n	n	x	LAP4-GFP pick2=n;MEP2-GFP pick2=n;RPL19A-GFP pick2=n;CIT2 GFP CP2=n;AGP1-GFP pick2=n
Cc1cccc(NC(=O)c2ccc(S(=O)(=O)NCc3cccnc3)cc2)c1	n	n	n	n	n	x
